According to the supplement of paper PMC6992640:
Counter-ions that a name gives are not always drawn. ± gives the standard deviation of the averaged measurements.

Assays:
[1] = tested on: HCI01 (cells of a triple-negative basal-like breast cancer xenograft); assay: cell viability of combination (% of vehicle); higher = less cytotoxic; conditions: 1 µM; 72 h; partner dose: 10 nM
Procedure: (§1)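 PDX cells were treated for 72 h with each drug at 1 µM plus carfilzomib (10 nM; 100 nM for WHIM2). Luciferase viability is expressed as percent of vehicle.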

[2] = tested on: UCD52 (cells of a triple-negative basal-like breast cancer xenograft); assay: as above; conditions: 1 µM; 72 h; partner dose: 10 nM
Procedure: as §1

[3] = tested on: HCI03 (cells of an ER-positive luminal breast cancer xenograft); assay: cell viability (% of vehicle); higher = less cytotoxic; conditions: 10 µM; 72 h
[4] = tested on: HCI09 (cells of a triple-negative luminal androgen receptor type breast cancer xenograft); assay: as above; conditions: 10 µM; 72 h
[5] = tested on: HCI13 (cells of an ER-positive luminal breast cancer xenograft); assay: as above; conditions: 10 µM; 72 h
[6] = tested on: WHIM2 (cells of a triple-negative basal-like breast cancer xenograft); assay: as above; conditions: 10 µM; 72 h
[7] = tested on: HCI11 (cells of an ER-positive luminal breast cancer xenograft); assay: as above; conditions: 10 µM; 72 h
[8] = tested on: HCI16 (cells of a triple-negative basal-like breast cancer xenograft); assay: as above; conditions: 10 µM; 72 h

CNCCCC12CCC(c3ccccc31)c1ccccc12.Cl [Maprotiline HCl] + CC(C)C[C@H](NC(=O)[C@H](CCc1ccccc1)NC(=O)CN1CCOCC1)C(=O)N[C@@H](Cc1ccccc1)C(=O)N[C@@H](CC(C)C)C(=O)[C@@]1(C)CO1 [Carfilzomib]
cell viability of combination [1]: 76.5 | cell viability of combination [2]: 55.5

CC=C1NC(=O)C2CSSCCC=CC(CC(=O)NC(C(C)C)C(=O)N2)OC(=O)C(C(C)C)NC1=O (stereo not drawn) [Romidepsin (FK228, depsipeptide)]
cell viability [3]: 177 | cell viability [4]: 77.5 ± 29 | cell viability [5]: 66.1 ± 6.7 | cell viability [6]: 34.4 ± 4.2

COc1nc2ccc(Br)cc2cc1[C@@H](c1ccccc1)[C@@](O)(CCN(C)C)c1cccc2ccccc12 [Bedaquiline fumarate] + CC(C)C[C@H](NC(=O)[C@H](CCc1ccccc1)NC(=O)CN1CCOCC1)C(=O)N[C@@H](Cc1ccccc1)C(=O)N[C@@H](CC(C)C)C(=O)[C@@]1(C)CO1 [Carfilzomib]
cell viability of combination [1]: 77.1 | cell viability of combination [2]: 68.8

COC(=O)C12CCC(C)(C)CC1C1C(=O)C=C3C4(C)C=C(C#N)C(=O)C(C)(C)C4CCC3(C)C1(C)CC2 (stereo not drawn) [Bardoxolone methyl] + CC(C)C[C@H](NC(=O)[C@H](CCc1ccccc1)NC(=O)CN1CCOCC1)C(=O)N[C@@H](Cc1ccccc1)C(=O)N[C@@H](CC(C)C)C(=O)[C@@]1(C)CO1 [Carfilzomib]
cell viability of combination [1]: 158 | cell viability of combination [2]: 28.1

COc1ccc2cc1Oc1ccc(cc1)CC1c3c(cc4c(c3Oc3cc5c(cc3OC)CCN(C)C5C2)OCO4)CCN1C (stereo not drawn) [Cepharanthine] + CC(C)C[C@H](NC(=O)[C@H](CCc1ccccc1)NC(=O)CN1CCOCC1)C(=O)N[C@@H](Cc1ccccc1)C(=O)N[C@@H](CC(C)C)C(=O)[C@@]1(C)CO1 [Carfilzomib]
cell viability of combination [1]: 76.2 | cell viability of combination [2]: 45.8

COc1cc(Nc2ncc(F)c(Nc3ccc4c(n3)N(COP(=O)(O)O)C(=O)C(C)(C)O4)n2)cc(OC)c1OC [Fostamatinib (R788)] + CC(C)C[C@H](NC(=O)[C@H](CCc1ccccc1)NC(=O)CN1CCOCC1)C(=O)N[C@@H](Cc1ccccc1)C(=O)N[C@@H](CC(C)C)C(=O)[C@@]1(C)CO1 [Carfilzomib]
cell viability of combination [1]: 119 | cell viability of combination [2]: 64.9

O=C(CCCCCCC(=O)Nc1ccccc1)NO [Vorinostat (SAHA, MK0683)]
cell viability [4]: 46.1 ± 37 | cell viability [7]: 21.7 | cell viability [5]: 61 ± 23 | cell viability [6]: 47.5 ± 4.1

CC(C)CC(NC(=O)C(NC(=O)c1cccc(-c2ccccc2)n1)C(C)O)B(O)O (stereo not drawn) + CC(C)C[C@H](NC(=O)[C@H](CCc1ccccc1)NC(=O)CN1CCOCC1)C(=O)N[C@@H](Cc1ccccc1)C(=O)N[C@@H](CC(C)C)C(=O)[C@@]1(C)CO1 [Carfilzomib]
cell viability of combination [1]: 42.4 | cell viability of combination [2]: 20.1

Cl.OC(c1cc(C(F)(F)F)nc2c(C(F)(F)F)cccc12)C1CCCCN1 (stereo not drawn) [Mefloquine hydrochloride] + CC(C)C[C@H](NC(=O)[C@H](CCc1ccccc1)NC(=O)CN1CCOCC1)C(=O)N[C@@H](Cc1ccccc1)C(=O)N[C@@H](CC(C)C)C(=O)[C@@]1(C)CO1 [Carfilzomib]
cell viability of combination [1]: 82.9 | cell viability of combination [2]: 51.6

Oc1ccc(C=Cc2cc(O)cc(O)c2)cc1 [Resveratrol]
cell viability [4]: 196 ± 110 | cell viability [8]: 174 | cell viability [6]: 191 ± 54

N.N.O=C([O-])C1(C(=O)[O-])CCC1.[Pt+2] [Carboplatin] + CC(C)C[C@H](NC(=O)[C@H](CCc1ccccc1)NC(=O)CN1CCOCC1)C(=O)N[C@@H](Cc1ccccc1)C(=O)N[C@@H](CC(C)C)C(=O)[C@@]1(C)CO1 [Carfilzomib]
cell viability of combination [1]: 81.2 | cell viability of combination [2]: 70.6

COc1cc2c(Oc3ccc4[nH]c(C)cc4c3F)ncnc2cc1OCCCN1CCCC1 [Cediranib (AZD217)] + CC(C)C[C@H](NC(=O)[C@H](CCc1ccccc1)NC(=O)CN1CCOCC1)C(=O)N[C@@H](Cc1ccccc1)C(=O)N[C@@H](CC(C)C)C(=O)[C@@]1(C)CO1 [Carfilzomib]
cell viability of combination [1]: 80.6 | cell viability of combination [2]: 31.6

CN(C)c1ccc(C(=C2C=CC(=[N+](C)C)C=C2)c2ccc(N(C)C)cc2)cc1.[Cl-] [Crystal Violet] + CC(C)C[C@H](NC(=O)[C@H](CCc1ccccc1)NC(=O)CN1CCOCC1)C(=O)N[C@@H](Cc1ccccc1)C(=O)N[C@@H](CC(C)C)C(=O)[C@@]1(C)CO1 [Carfilzomib]
cell viability of combination [1]: 68 | cell viability of combination [2]: 32.3

COc1cc2nccc(Oc3ccc(NC(=O)Nc4cc(C)on4)c(Cl)c3)c2cc1OC [Tivozanib (AV-951)] + CC(C)C[C@H](NC(=O)[C@H](CCc1ccccc1)NC(=O)CN1CCOCC1)C(=O)N[C@@H](Cc1ccccc1)C(=O)N[C@@H](CC(C)C)C(=O)[C@@]1(C)CO1 [Carfilzomib]
cell viability of combination [1]: 97.5 | cell viability of combination [2]: 48.9

CN1CCN(CCOc2cc(OC3CCOCC3)c3c(Nc4c(Cl)ccc5c4OCO5)ncnc3c2)CC1 [Saracatinib (AZD0530)] + CC(C)C[C@H](NC(=O)[C@H](CCc1ccccc1)NC(=O)CN1CCOCC1)C(=O)N[C@@H](Cc1ccccc1)C(=O)N[C@@H](CC(C)C)C(=O)[C@@]1(C)CO1 [Carfilzomib]
cell viability of combination [1]: 66.1 | cell viability of combination [2]: 39.3

CCCCCCCCOc1ccccc1C(=O)Nc1ccc(C(=O)OCC[N+](C)(CC)CC)cc1.[Br-] [Otilonium Bromide] + CC(C)C[C@H](NC(=O)[C@H](CCc1ccccc1)NC(=O)CN1CCOCC1)C(=O)N[C@@H](Cc1ccccc1)C(=O)N[C@@H](CC(C)C)C(=O)[C@@]1(C)CO1 [Carfilzomib]
cell viability of combination [1]: 81.5 | cell viability of combination [2]: 67

CCCCCCCCCCCC1=C(O)C(=O)C=C(O)C1=O [Embelin] + CC(C)C[C@H](NC(=O)[C@H](CCc1ccccc1)NC(=O)CN1CCOCC1)C(=O)N[C@@H](Cc1ccccc1)C(=O)N[C@@H](CC(C)C)C(=O)[C@@]1(C)CO1 [Carfilzomib]
cell viability of combination [1]: 71.1 | cell viability of combination [2]: 55.5

CC(C)CC(NC(=O)C(CCc1ccccc1)NC(=O)CN1CCOCC1)C(=O)NC(Cc1ccccc1)C(=O)NC(CC(C)C)C(=O)C1(C)CO1 (stereo not drawn) [Carfilzomib (PR-171)] + CC(C)C[C@H](NC(=O)[C@H](CCc1ccccc1)NC(=O)CN1CCOCC1)C(=O)N[C@@H](Cc1ccccc1)C(=O)N[C@@H](CC(C)C)C(=O)[C@@]1(C)CO1 [Carfilzomib]
cell viability of combination [1]: 31 | cell viability of combination [2]: 14.2

CCN1CCN(Cc2ccc(Nc3ncc(F)c(-c4cc(F)c5nc(C)n(C(C)C)c5c4)n3)nc2)CC1.CS(=O)(=O)O + CC(C)C[C@H](NC(=O)[C@H](CCc1ccccc1)NC(=O)CN1CCOCC1)C(=O)N[C@@H](Cc1ccccc1)C(=O)N[C@@H](CC(C)C)C(=O)[C@@]1(C)CO1 [Carfilzomib]
cell viability of combination [1]: 62.7 | cell viability of combination [2]: 64.9

CN1CCN(CCCN2c3ccccc3Sc3ccc(C(F)(F)F)cc32)CC1.Cl.Cl [Trifluoperazine 2HCl] + CC(C)C[C@H](NC(=O)[C@H](CCc1ccccc1)NC(=O)CN1CCOCC1)C(=O)N[C@@H](Cc1ccccc1)C(=O)N[C@@H](CC(C)C)C(=O)[C@@]1(C)CO1 [Carfilzomib]
cell viability of combination [1]: 76.2 | cell viability of combination [2]: 59.5

COC(=O)C1=C(C)NC(C)=C(C(=O)OCCN(C)Cc2ccccc2)C1c1cccc([N+](=O)[O-])c1.Cl (stereo not drawn) [Nicardipine HCl] + CC(C)C[C@H](NC(=O)[C@H](CCc1ccccc1)NC(=O)CN1CCOCC1)C(=O)N[C@@H](Cc1ccccc1)C(=O)N[C@@H](CC(C)C)C(=O)[C@@]1(C)CO1 [Carfilzomib]
cell viability of combination [1]: 115 | cell viability of combination [2]: 52

CCc1oc2ccccc2c1C(=O)c1cc(Br)c(O)c(Br)c1 [Benzbromarone] + CC(C)C[C@H](NC(=O)[C@H](CCc1ccccc1)NC(=O)CN1CCOCC1)C(=O)N[C@@H](Cc1ccccc1)C(=O)N[C@@H](CC(C)C)C(=O)[C@@]1(C)CO1 [Carfilzomib]
cell viability of combination [1]: 84.6 | cell viability of combination [2]: 63.1

CC(C)c1nc(N(C)S(C)(=O)=O)nc(-c2ccc(F)cc2)c1C=CC(O)CC(O)CC(=O)[O-].CC(C)c1nc(N(C)S(C)(=O)=O)nc(-c2ccc(F)cc2)c1C=CC(O)CC(O)CC(=O)[O-].[Ca+2] (stereo not drawn) [Rosuvastatin Calcium] + CC(C)C[C@H](NC(=O)[C@H](CCc1ccccc1)NC(=O)CN1CCOCC1)C(=O)N[C@@H](Cc1ccccc1)C(=O)N[C@@H](CC(C)C)C(=O)[C@@]1(C)CO1 [Carfilzomib]
cell viability of combination [1]: 80.8 | cell viability of combination [2]: 67.7

COc1cccc2c1C(=O)c1c(O)c3c(c(O)c1C2=O)CC(O)(C(=O)CO)CC3OC1CC(N)C(O)C(C)O1 (stereo not drawn) [Doxorubicin] + CC(C)C[C@H](NC(=O)[C@H](CCc1ccccc1)NC(=O)CN1CCOCC1)C(=O)N[C@@H](Cc1ccccc1)C(=O)N[C@@H](CC(C)C)C(=O)[C@@]1(C)CO1 [Carfilzomib]
cell viability of combination [1]: 55.4 | cell viability of combination [2]: 28.3
